Assay outcomes: PubChem, The Scripps Research Institute Molecular Screening Center
NCOA3 inh: inhibits human SRC3 coactivator; Q9Y6Q9; HEK293 GAL4-SRC3 luciferase reporter, luminescence; inhibition, % at 3.6 µM; 0.17% of 360,000 active;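 active = inhibition above a per-campaign cutoff, the mean of all compounds plus 3 SD, cut at about 60% in these data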;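 also: higher means less SRC3-driven luciferase light from the GAL4 reporter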
NCOA2 inhibitor: human SRC2 (NCOA2) inhibition; Q15596; HEK293 GAL4-SRC2 luciferase reporter, luminescence; inhibition, % at 9 µM; 0.17% of 370,000 active;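 active = inhibition above the mean inhibition of all tested compounds plus 3 SD, set per campaign, cut at about 52% in these data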
LRH-1 inv ag: suppresses constitutive activity of human LRH-1. O00482. 0.13% of 360,000 active. HEK293T StAR-luciferase reporter, LRH-1 transfected, 24 h. inhibition, % at 3.6 µM;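 active = inhibition above the mean inhibition of all tested compounds plus 3 SD, cut at about 73% in these data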
SRC1 inh: human NCOA1 inhibition; inhibition, % at 3.6 µM; 0.12% of 360,000 active; HEK293 GAL4-SRC1 luciferase reporter, luminescence;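 active = inhibition above the campaign mean plus 3 SD, with each screening campaign given its own cutoff, cut at about 60% in these data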
NR2F2 inh: inhibitors of human COUP-TFII (NR2F2). P24468. HEK293T NGFI-A luciferase reporter, luminescence. inhibition, % at 8.6 µM. 0.7% of 370,000 active. AID 686940;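 active = inhibition above a per-plate cutoff, mean inhibition of test wells between control levels plus 3 SD, cut at about 38% in these data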;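 also: cells cotransfected with COUP-TFII expression vector driving the NGFI-A reporter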
Target sequence (P24468 whole entry, looked up): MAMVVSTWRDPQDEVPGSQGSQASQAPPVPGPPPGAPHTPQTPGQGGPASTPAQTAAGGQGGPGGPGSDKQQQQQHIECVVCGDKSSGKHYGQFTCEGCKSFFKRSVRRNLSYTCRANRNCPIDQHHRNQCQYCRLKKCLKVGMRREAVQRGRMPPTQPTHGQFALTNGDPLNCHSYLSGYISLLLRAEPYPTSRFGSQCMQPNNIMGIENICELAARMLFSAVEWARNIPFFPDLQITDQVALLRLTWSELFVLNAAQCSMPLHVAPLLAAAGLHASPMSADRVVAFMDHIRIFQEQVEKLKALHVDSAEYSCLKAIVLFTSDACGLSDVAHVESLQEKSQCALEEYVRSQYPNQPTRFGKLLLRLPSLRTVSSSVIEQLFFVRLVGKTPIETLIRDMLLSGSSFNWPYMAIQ
Gal4-VP16 ctr: counter-screen for COUP-TFII antagonists: inhibitors of VP16; inhibition, % at 8.5 µM; shares compounds with NR2F2 inh; AID 687007; 25% of 2,500 active; HEK293 Gal4-VP16 luciferase reporter, luminescence; in the data active = inhibition above about 13%
COUP-TFII conf: COUP-TFII (NR2F2) inhibition, confirmation assay; shares compounds with NR2F2 inh; HEK293 NGFI-A luciferase reporter, luminescence; inhibition, % at 8.5 µM; 45% of 2,500 active; AID 687008;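 active = mean inhibition over three repeats above a set limit taken from the earlier primary screen, cut at about 38% in these data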
Large screens that a line does not name were inactive (follow-up assays come after a bar, where shown); ! = a repeat was not active. This is a sample that favours compounds with a hit; in the whole collection about 0.81% have one here.

COc1ccccc1OCc1ccc(C(=O)Nc2ccncc2)o1	NR2F2 inh 39 | Gal4-VP16 ctr inactive | COUP-TFII conf inactive
O=C(Nc1ccncc1)C1COc2ccccc2O1 (centres undefined)	none
COc1ccc(N=C2SCC(=O)N2c2ccc(OC)cc2)cc1	none
O=C(NCc1cccc(Cl)c1)c1cccc(OC2CCN(C(=O)C3CC3)CC2)c1	NR2F2 inh 56 | Gal4-VP16 ctr inactive | COUP-TFII conf inactive
O=C(NCC1CCN(Cc2ccc(Cl)cc2)CC1)C1CCCN(c2ncnc3c2nc2n3CCCCC2)C1 (centres undefined)	NR2F2 inh 58.4 | Gal4-VP16 ctr inactive | COUP-TFII conf inactive
Cc1ccn2c(C(=O)N/N=C/c3ccc(Cl)cc3)c(C)nc2c1	none
Cc1cc(C(=O)COC(=O)c2ccccc2Br)c(C)n1CC1CCCO1 (centres undefined)	NCOA3 inh 84.0, NCOA2 inhibitor 82.0, LRH-1 inv ag 81.5, SRC1 inh 82.0, NR2F2 inh 90.3 | Gal4-VP16 ctr 84.5 | COUP-TFII conf 101.3
CN(CCc1ccccc1)C(=O)c1ccc(NC(=O)Cc2ccc(NC(=O)C3CCCN(C(=O)C4CCC4)C3)cc2)cc1 (centres undefined)	none
CC(C)C[C@@H]1NC(=O)[C@H](Cc2ccccc2)N(C)C(=O)[C@H](C)NC(=O)c2ccccc2NC(=O)[C@H](Cc2ccc(O)cc2)N(C)C1=O	none
O=C(c1cc(COc2cccc3cnccc23)on1)N1CCCC(CCCO)C1 (centres undefined)	NR2F2 inh 71 | Gal4-VP16 ctr inactive | COUP-TFII conf 76
CSc1ccc(CN(C)C(=O)c2cc(S(=O)(=O)NCc3ccccc3)ccc2C)cc1	NR2F2 inh 53 | Gal4-VP16 ctr inactive | COUP-TFII conf inactive
O=C(Nc1nc(-c2ccc3ccccc3c2)cs1)C1CCN(S(=O)(=O)c2cccs2)CC1	none
CCOC(=O)c1c(S(=O)(=O)N2CCc3ccccc32)c(C)n(C)c1C	none
Cc1ccc(C)c(NC(=O)CN(C)C(=O)c2cccc(S(=O)(=O)N3CCCC3)c2)c1	none
CC(=O)Nc1ccccc1OCC(=O)c1cc(C)n(Cc2cccs2)c1C	NR2F2 inh 73 | Gal4-VP16 ctr inactive | COUP-TFII conf 81
CCc1ccc(CCN2C(=O)c3ccccc3C2=O)nc1	none
Cc1cccc(C(=O)O/N=C(\c2ccccc2)c2cccnc2)c1	none
CCCCn1cnc2c(c(-c3ccccc3)c(-c3ccccc3)n2Cc2ccco2)c1=N	none
CCOC(=O)C1(Cc2ccc(Cl)cc2)CCN(C(C)Cc2ccc(O)c(OC)c2)CC1 (centres undefined)	NR2F2 inh 53 | Gal4-VP16 ctr inactive | COUP-TFII conf inactive
CNc1nc2c(c(=O)n(C)c(=O)n2C)n1CCCc1ccccc1	none
COc1ccc(-c2ccc3oc(-c4ccc(OC)cc4)c(C#CCO)c3c2)cc1	NR2F2 inh 45.2 | Gal4-VP16 ctr inactive | COUP-TFII conf 69.8
COC(=O)c1ccc(NC(=O)c2ccc(CN3CCOCC3)cc2)cc1	NR2F2 inh 48 | Gal4-VP16 ctr inactive | COUP-TFII conf inactive
c1ccc(Oc2nnc(-c3cccs3)c3ccccc23)cc1	none
Cc1ccc(C(=O)OCC(=O)c2cc(C)n(CC3CCCO3)c2C)cc1 (centres undefined)	none
COC(=O)[C@]12C[C@H](CC(=O)NCCCCc3ccccc3)C(=O)N(Cc3ccccc3)C1=C[C@H](C(C)(C)C)O[C@@H]2C	none (no result: NCOA3 inh, LRH-1 inv ag, SRC1 inh)
COc1ccc(COC(=O)C2=C(C)NC(=O)NC2c2ccc(F)cc2)cc1 (centres undefined)	NR2F2 inh 39 | Gal4-VP16 ctr inactive | COUP-TFII conf inactive
Cc1cc(C(=O)COC(=O)c2ccccc2O)c(C)n1Cc1cccs1	NCOA3 inh 87, NCOA2 inhibitor 86, LRH-1 inv ag 94, SRC1 inh 90, NR2F2 inh 97 | Gal4-VP16 ctr 81 | COUP-TFII conf 104
CC(C)COc1ccc(C/C(N)=N/n2cnnc2)cc1	NR2F2 inh 39 | Gal4-VP16 ctr inactive | COUP-TFII conf inactive
Clc1cccc(CNc2nnnn2-c2ccccc2)c1	NR2F2 inh 39 | Gal4-VP16 ctr inactive | COUP-TFII conf inactive
O=C(COc1ccc(Cl)cc1)Nc1ccc(N2CCN(C(=O)c3ccco3)CC2)cc1	NR2F2 inh 52.1 | Gal4-VP16 ctr inactive | COUP-TFII conf inactive
Oc1c(C(Nc2cccc(C(F)(F)F)c2)c2cccnc2)ccc2cccnc12 (centres undefined)	none
O=C(Nc1cccc(Cl)c1)c1cc(-c2ccco2)on1	none
NCCNC(=O)c1c(NC(=O)c2ccccc2)sc2c1CCCC2	none
CCn1c(Oc2ccccc2)nc2c1c(=O)n(C)c(=O)n2C	none
Cc1ccc(C(=O)CN2C(=O)c3ccccc3S2(=O)=O)cc1	NCOA3 inh 63.2, NCOA2 inhibitor 68.5, NR2F2 inh 73.9 | Gal4-VP16 ctr 76.8 | COUP-TFII conf 91.2
Cc1ccc(-c2nn3c(C)nnc3s2)cc1NC(=O)c1ccc(-c2cccc(Cl)c2)o1	NR2F2 inh 56.0! | Gal4-VP16 ctr inactive | COUP-TFII conf inactive
Cc1ccc(NC(=O)c2cc(S(=O)(=O)NCC3CCCO3)ccc2F)cc1 (centres undefined)	none
CC(C)OCCCNc1ncnc2c1[nH]c1ccccc12	NR2F2 inh 66 | Gal4-VP16 ctr inactive | COUP-TFII conf inactive
CN(C)c1cc[n+](CC(=O)c2ccc(-c3ccccc3)cc2)cc1	LRH-1 inv ag 86.1, NR2F2 inh 52.2 | Gal4-VP16 ctr inactive | COUP-TFII conf 48.4
Nc1nnc(CCCCCCCCCCc2nnc(N)s2)s1	none
C(=Cc1cnc2ccccc2n1)c1ccc2c(c1)OCO2	NR2F2 inh 52.5 | Gal4-VP16 ctr 65.1 | COUP-TFII conf 78.8
Cc1ccnc(NC(=O)CSc2ccc3c(c2)OCCO3)c1	none
COC(=O)c1ccc(COn2c(=O)c(C)[n+]([O-])c3ccccc32)cc1	none
Cn1nc(C(C)(C)C)cc1C(=O)NCc1cc(F)cc2c1OCOC2	NR2F2 inh 63.3 | Gal4-VP16 ctr inactive | COUP-TFII conf 60.7
O=C(O)CN1C(=O)SC(Nc2ccccc2)C1=O (centres undefined)	none
Cc1ccc(NC(=O)c2cc(S(=O)(=O)NCCC3=CCCCC3)ccc2F)cc1	NR2F2 inh 61 | Gal4-VP16 ctr inactive | COUP-TFII conf inactive
Cc1c(CC(=O)NCCCC(=O)O)c(=O)oc2cc3c(cc12)CCC(C)(C)O3	NCOA2 inhibitor 74.7, NR2F2 inh 51.1 | Gal4-VP16 ctr 61.0 | COUP-TFII conf inactive
CCOC(=O)c1c(C)[nH]c(C(=O)OCC(=O)Nc2ccc(Cl)cn2)c1C	none
N#Cc1ccc(OCC(=O)N/N=C(\CCC(=O)O)c2cccs2)cc1	none
CN(C)S(=O)(=O)c1ccc(C(=O)NC2CCCc3ccccc32)cc1 (centres undefined)	NR2F2 inh 63 | Gal4-VP16 ctr inactive | COUP-TFII conf inactive
COc1ccc2ccccc2c1/C=N/NC(=O)c1cccc(Br)c1	none
Clc1ccc(-c2noc(CSc3nnc(-c4ccncc4)n3-c3ccccc3)n2)cc1	NR2F2 inh 65 | Gal4-VP16 ctr inactive | COUP-TFII conf inactive
c1ccc2c(c1)CNc1ccccc1C2	none
CCOC(=O)c1cc(/C(C)=N/OC(=O)c2ccc(C(C)(C)C)cc2)on1	none
CCC(CO)Oc1cc(NCc2ccccc2)c2ncn(C(C)C)c2c1 (centres undefined)	none
